aSyn yeast inh: qHTS of alpha-syn Inhibitors; 0.14% of 370,000 active; Yeast expressing alpha-synuclein, growth rescue, BacTiter-Glo, 24 h; Potency, µM (highest dose often 46.1 µM), for inactives: at the top dose growth rescue (activation), usual class: activators; AID 652106, 2013; note: % of control where 0% means no effect; nearly all actives have a fitted effect of over 65% in size
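Screening used galactose-induced yeast with toxic alpha-synuclein levels, exposed to compound for 24 hr at 30 deg C. Cell growth, read with BacTiter-Glo luminescence, gave the measured signal.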
Abeta yeast res: qHTS for compounds that reverse cellular toxicity of Amyloid beta (A-beta) peptide in yeast: Primary Screen; Potency, µM (highest dose often 46.1 µM), usual class: activators; 0.063% of 410,000 active; yeast expressing A-beta42, growth rescue, OD600, 48 h; response scale: 0% DMSO, 100% iron-clioquinol control; AID 1347071, 2019; note: nearly all actives have a fitted effect of over 55% in size
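Growth rescue measured by 600 nm absorbance after 48 h yeast culture at 30 C with compound. Values normalized between DMSO and an equimolar ferric chloride plus clioquinol control.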
FUS suppressor: qHTS for Suppressors of FUS Proteinopathy: Primary screen using FUS-linked yeast assay. S. cerevisiae FUS-expressing, growth rescue, OD600, 24 h. Potency, µM (doses to about 76.6 µM), most hits filed as activators. 0.24% of 390,000 active;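 note: plate controls were DMSO vehicle for no effect and reference control for full effect; nearly all actives have a fitted effect of over 55% in size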
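Restored growth of FUS-toxic S. cerevisiae, read as 600 nm absorbance after 24 h at 30C in galactose medium (starting OD 0.005). Controls CP55940 and DMSO.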
TDP-43 yeast inh: qHTS of TDP-43 Inhibitors | TDP-43 expressing yeast growth rescue, BacTiter-Glo, 24 h | Potency, µM (highest dose often 46.1 µM), for inactives: top-dose growth rescue (activation), most hits filed as activators | 1.8% of 410,000 active | AID 652104, 2013; note: % of control where 0% means no effect; nearly all actives have a fitted effect of over 50% in size
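Galactose-induced TDP-43 yeast, OD600=0.02, compound pinned; 24 hr, 30 deg C; BacTiter-Glo luminescence for growth. Inhibitors of TDP-43 toxicity read as activators.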
* = called active by the depositor; i = inactive; u = inconclusive; x = no result given; [ ] = dose if it differs, or a comment. This is a sample that favours compounds with a hit; in the whole collection about 2.1% have one here. Calls come from the whole dose curve; as a rule, active = well fitted curve in the direction sought with a large enough effect; inconclusive = small, poorly fitted or top-dose-only effect, or another doubt; inactive = no such curve, though single readings can be large; an effect the other way counts as inactive or inconclusive. Potency is the fitted concentration of half-maximal effect.

SMILES | aSyn yeast inh | Abeta yeast res | FUS suppressor | TDP-43 yeast inh
Oc1ccccc1C1C=C(c2ccc3c(c2)OCO3)NC(c2ccc(Br)cc2)N1 (stereo not drawn) | 2.0% | x | x | x
Cc1ccc(C2CC(c3cccs3)=NN2C(=O)CSC2=NCCS2)cc1 (stereo not drawn) | 10.0% | i | i | u
Cc1nn(C(=O)c2cccc([N+](=O)[O-])c2C)c(C)c1S(=O)(=O)N1CCOCC1 | x | i | i | 0.0%
CCOc1ccc(NC(=O)Cn2cc(C(=O)c3ccc(C)c(C)c3)c(=O)c3cc(F)ccc32)cc1 | x | i | i | 15.8%
Cc1ccc(NC(=S)c2nc3ccccc3[nH]2)c(C)c1 | -4.5% | u | i | 17.8µM*
S=C(NCCCc1ccccc1)Nc1ccccc1 | 7.4% | 20µM* | i | 29.3%
CCc1c(C)c2ccc3c(c2oc1=O)CN(Cc1ccccc1)CO3 | 4.47µM* | i | i | -7.1%
Clc1ccc(CSc2nnc(CNc3cccc(Cl)c3)o2)cc1 | 8.91µM* | i | i | -28.5%
O=C(C1CCCCC1)N1C[C@@H](n2cc(-c3ccc(F)cc3)nn2)[C@H](O)C[C@@H]1c1ccc(Cl)cc1 | 2.0% | i | i | 22.4µM*
C=C1C=C(C(F)F)n2ncc(C(=O)NCc3ccc(Cl)cc3Cl)c2N1 | 8.0% | x | x | x
Cc1cc(-n2c(C)nc3ccccc3c2=O)ccc1NC(=O)c1ccc([N+](=O)[O-])cc1 | x | i | i | 15.9%
Cc1ccccc1OC(C)C(=O)Nc1ccc2c(c1)OCCO2 (stereo not drawn) | 6.2% | i | i | 11.2µM*
CCCn1c(NC(=O)c2ccc(Br)cc2)nc2ccccc21 | 1.8% | i | i | -5.6%
COc1ccc(C2N(c3ccc(Cl)cc3)N=C(C(C)=O)N(C)N2C(C)=O)cc1 (stereo not drawn) | 2.4% | i | i | 22.4µM*
CC(C)(C)C(=O)O/N=C(\N)c1c(Cl)cccc1Cl | 3.3% | i | i | 12.6µM*
Cc1cccc(N2CCN(C(=O)c3cccs3)CC2)c1C | 4.0% | i | i | 5.62µM*
CCc1sc(C(=O)NCc2ccco2)cc1C | 5.2% | i | i | 23.9%
COc1ccccc1C(=O)N1CCC(c2c[nH]c3ccccc23)(c2c[nH]c3ccccc23)CC1 | x | i | i | 8.7%
O=c1cc(O)c2ccc(O)cc2o1 | u | i | i | 14.1µM*
COc1cc(C)ccc1OCCSc1nc2ccc(NC(=O)c3ccccc3F)cc2s1 | x | i | i | 7.0%
Cn1cc(C(CO)Cc2ccccc2)c2ccccc21 (stereo not drawn) | 17.8µM* | i | i | u
Cc1onc(-c2c(Cl)cccc2Cl)c1/C(N)=N/OC(=O)C(C)(C)C | -14.5% | i | i | 17.6%
CCCCCN(C(=O)CCC(=O)OCC(=O)c1ccc(F)c(F)c1)c1c(N)n(CCCC)c(=O)[nH]c1=O | 0.7% | i | 28.2µM* | 11.2%
CC(=O)Nc1cc(C(=O)NCc2ccco2)ccc1Sc1ccc(F)cc1 | -0.8% | i | i | -5.6%
CNCc1nc(-c2ccc[nH]2)c2cc(Cl)ccc2n1 | -3.3% | x | x | x
SMILES | aSyn yeast inh | Abeta yeast res | FUS suppressor | TDP-43 yeast inh
Cc1cc(Br)cn2c(Cc3ccsc3)c(-c3ccco3)nc12 | -75.7% | i | i | u
Cn1cccc1-c1cc(C(=O)N2CCc3c([nH]c4ccccc34)C2c2ccccn2)[nH]n1 (stereo not drawn) | 0.9% | u | 17.8µM* | 3.7%
Cc1ccc(S(=O)(=O)Nc2cc(Cl)c3oc4c(c3c2)C(=O)CC(C)(C)C4)cc1 | x | i | i | 10.1%
CC(=O)N1CCc2c(sc3c2c(=O)n(-c2cccc(Cl)c2)c(=O)n3Cc2ccc(F)cc2Cl)C1 | x | i | i | 11.2µM*
CCC(C(=O)Nc1cc(-c2nc3cccnc3s2)ccc1C)c1ccccc1 (stereo not drawn) | x | i | i | 20.8%
COc1ccc(NC(=O)c2c(C)oc3ccc(O)c(CN4CCCCCC4)c23)cc1Cl | x | i | u | -4.9%
COc1ccc(CNC(=O)c2c(C)oc3c2C(=O)c2ccccc2C3=O)cc1 | 2.7% | i | i | u
Fc1ccccc1CNc1ncnc2sccc12 | -1.8% | i | i | 11.2µM*
O=C(O)CCC(=O)c1ccc(C2CCCCCC2)cc1 | -15.3% | i | i | 17.8µM*
CCN(CC)c1ccc(/C=N/NC(=O)c2nnn(-c3nonc3N)c2C(C)C)c(O)c1 | 14.1µM* | 14.1µM* | u | u
Nn1cnc2c(c1=O)C1(CCCCC1)Cc1ccccc1-2 | 0.0% | i | x | 10µM*
CCc1ccc(OC(C)C(=O)N2CCC(c3nc4ccccc4o3)CC2)cc1 (stereo not drawn) | x | i | i | u
CCc1sc(C(=O)NCc2ccco2)cc1Br | -12.4% | i | i | 15.8µM*
Cc1cc(C)cc(NC(=O)COC(=O)CCC2CCCC2)c1 | 0.7% | i | i | 12.6µM*
CC(C)OCCCNc1sc(S(=O)(=O)c2ccccc2)nc1S(=O)(=O)c1ccc(Cl)cc1 | x | i | 31.6µM* | 12.0%
O=C(C(=Cc1ccc(F)cc1)C(=O)c1ccccc1)c1ccccc1 | u | i | i | 3.55µM*
COc1ccc(OC)c(NC(=O)c2nc(SCc3ccccc3F)ncc2Cl)c1 | 2.2% | i | i | -20.5%
COC(=O)[C@@]12CCCCC=C1N(CCc1ccc(Cl)cc1)C(=O)[C@H]2CC(=O)NCc1ccc(C)o1 | x | x | i | x
CNC(=S)N/N=C/c1cc(C)ccc1C | 5.1% | u | i | 11.6%
COc1cc(NC(=O)Nc2nnc(N3CCCCCC3)s2)cc(OC)c1 | x | i | i | 22.8%[9.22 µM]
COc1ccc(Br)cc1CNC(=O)c1cnc2sc(N3CCCC3)nn2c1=O | x | i | i | 22.5%
O=C(N/N=C/c1ccc([N+](=O)[O-])cc1)c1cccs1 | -1.6% | i | i | 3.6%
Cc1ccc2c(c1)C(=O)CC(c1ccc3c(c1)OCCO3)O2 (stereo not drawn) | -14.1% | i | i | 11.2µM*
Cc1cc(C)cc(Cn2ncc(Cl)c(Cl)c2=O)c1 | 1.4% | i | x | 17.8µM*
Cc1cc(C)c(NC(=O)CNC(=O)COC(=O)Cc2ccccc2C)c(C)c1 | -11.2% | i | i | 4.1%
CCCn1c(SCC(=O)c2ccc3c(c2)NC(=O)CO3)nc2ccccc21 | -0.9% | i | i | 14.1µM*
CCOc1ccc(/C=C2\SC(=S)NC2=O)cc1OC | -1.4% | i | i | -8.2%
CCOc1ccc(NC(=O)CN(c2ccc(Cl)cc2C)S(=O)(=O)c2ccccc2)cc1 | x | i | 22.4µM* | 7.1%
Cc1ccnc2nc(C(=O)OCCOc3ccccc3)nn12 | -14.3% | i | i | -3.3%
O=C(Nc1ccccc1N1CCOCC1)c1cc2c(s1)CCCCC2 | -17.6% | i | i | 7.94µM*

From PubChem BioAssay
